Compounds with a hit are over-represented: about 9.3% of the library has one in this group of screens.
Rab9 prom act = qHTS Assay for Rab9 Promoter Activators; Huh7 Rab9 promoter-luciferase reporter, luminescence, 24 h; 2.8% of 320,000 active; Potency, µM (highest dose often 9.22 µM), actives largely listed as activators; note: nearly all actives have a fitted effect of over 60% in size
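Huh7 reporter line, Rab9 promoter upstream of luciferase. Compound exposure 24 h at 37 °C in reduced-serum medium with 10% FBS. Read-out: luminescence.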
ELG1 genotoxic = qHTS screen for small molecules that induce genotoxicity in human embryonic kidney (HEK293T) cells expressing luciferase-tagged ELG1 | 1.3% of 330,000 active | AID 504466, 2011 | Potency, µM (titrated, usually from 46 µM), most hits filed as activators | HEK293T ELG1-luciferase reporter, luminescence, 16 h; note: nearly all actives have a fitted effect of over 60% in size
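After overnight (16 hr) compound treatment at 37 °C, ELG1-luciferase HEK293T cells were lysed with ONE-Glo; luminescence quantified 30 min later at room temperature.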
NPC1 promoter act = qHTS Assay for NPC1 Promoter Activators; Potency, µM (series often up to 9.22 µM), most hits filed as activators; 2.4% of 320,000 active; AID 485313, 2010; Huh7 NPC1 promoter luciferase reporter, 24 h; note: nearly all actives have a fitted effect of over 60% in size
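Stably transfected Huh7 (NPC1 promoter→luciferase), 1500 cells/well in Opti-MEM + 10% FBS, 2 h settle, then compound 24 h at 37 °C. Luminescence after 10 min with Amplite reagent.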
ELG1 DNA repair = qHTS screen for small molecules that inhibit ELG1-dependent DNA repair in human embryonic kidney (HEK293T) cells expressing luciferase-tagged ELG1. HEK293T ELG1-luciferase reporter, luminescence, 16 h; DNA damage induced by 5-fluorouridine. Potency, µM (highest dose often 46.1 µM), usual class: inhibitors. 2.3% of 330,000 active; note: nearly all actives have a fitted effect of over 55% in size
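Quantitative HTS, concentration-response format. 2,000 cells/well co-treated with 5-fluorouridine and compound, 16 hr in 5% CO2 at 37 °C; ONE-Glo luminescence read after 30 min.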
FLuc modulator = qHTS profiling assay for firefly luciferase inhibitor/activator using purifed enzyme and Km concentrations of substrates (counterscreen for miR-21 project); Luciferin 4-monooxygenase (Photinus pyralis), P08659; purified FLuc, Km substrates, luminescence inhibition; Potency, µM (top dose mostly 57.5 µM), hits mostly inhibitors; 6.9% of 360,000 active; AID 588342, 2011; note: nearly all actives have a fitted effect of over 55% in size
Target sequence (P08659 whole entry, looked up): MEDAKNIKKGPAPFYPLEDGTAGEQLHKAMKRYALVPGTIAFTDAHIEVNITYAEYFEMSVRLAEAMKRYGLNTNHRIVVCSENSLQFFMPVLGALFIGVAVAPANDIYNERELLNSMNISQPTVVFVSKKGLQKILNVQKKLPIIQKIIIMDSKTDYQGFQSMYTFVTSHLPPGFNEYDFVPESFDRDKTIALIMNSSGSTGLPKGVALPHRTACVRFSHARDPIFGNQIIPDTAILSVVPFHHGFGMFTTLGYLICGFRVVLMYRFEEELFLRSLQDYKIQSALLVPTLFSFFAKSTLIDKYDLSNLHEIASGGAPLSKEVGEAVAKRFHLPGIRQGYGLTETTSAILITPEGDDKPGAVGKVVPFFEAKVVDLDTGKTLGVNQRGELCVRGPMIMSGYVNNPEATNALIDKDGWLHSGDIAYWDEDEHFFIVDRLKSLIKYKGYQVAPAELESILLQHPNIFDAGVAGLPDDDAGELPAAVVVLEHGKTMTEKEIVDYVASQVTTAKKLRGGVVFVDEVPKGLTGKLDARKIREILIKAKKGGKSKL
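Purified P. pyralis luciferase (10nM final) with 10uM D-luciferin and 10uM ATP (Km levels) in 50mM Tris acetate pH 7.5, 10mM Mg acetate, 0.01% Tween-20, 0.05% BSA; qHTS 6-point titration, ~60 µM downward; luminescence read.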
SMN2 splice up = qHTS Assay for Enhancers of SMN2 Splice Variant Expression; HEK293 SMN2-luciferase splicing reporter, luminescence, 30-36 h; 2.8% of 210,000 active; AID 1458, 2008; Potency, µM (highest dose often 46.1 µM), actives largely listed as activators; note: nearly all actives have a fitted effect of over 55% in size
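HEK293 cells carry an SMN2 minigene-luciferase reporter in which exon 7 inclusion puts luciferase in frame. Cells were seeded at 2000 cells/well, attached for 10-12 hours, then exposed to compounds for 30-36 hours at 37C before ONE-Glo luminescence.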
Numbers stand for hits; n = inactive; u = inconclusive; x = no result shown; [ ] = remark or other dose. Calls come from the whole dose curve; as a rule, active = well fitted curve in the direction sought with a large enough effect; inconclusive = small, poorly fitted or top-dose-only effect, or another doubt; inactive = no such curve, though single readings can be large; an effect the other way counts as inactive or inconclusive.

SMILES	Rab9 prom act	ELG1 genotoxic	NPC1 promoter act	ELG1 DNA repair	FLuc modulator	SMN2 splice up
O=C(COC(=O)CNC(=O)c1ccccc1Cl)Nc1ccccc1Cl	n	n	n	u	n	x
COc1cccc(/C=N/Nc2ccc([N+](=O)[O-])cc2)c1O	n	u	u	u	2.4µM	x
O=S(=O)(Nc1ccc2nc(C(F)(F)F)[nH]c2c1)c1ccccc1	n	n	n	10µM	n	n
COc1ccc(-c2cc(OC)c3ccccc3n2)cc1	n	n	n	n	19µM	n
N/C(=N\OC(=O)c1ccc(Cl)c([N+](=O)[O-])c1)c1ccccn1	n	n	n	u	u	x
CC(=O)Nc1cccc(NC(=O)CSc2nnc(NC(=O)c3ccco3)s2)c1	n	n	n	u	19µM	x
O=C(N/N=C/c1ccc2c(c1)OCO2)c1ccc(COc2cccc3cccnc23)cc1	u	n	n	18.3µM	5.36µM	n
Cc1ccc(-n2c(=O)c3c4c(sc3n(Cc3ccccc3F)c2=O)CCC4)cc1C	x	x	x	x	n	n
O=C(N=Nc1c(O)[nH]c2ccccc12)c1cccs1	2.5µM	n	u	u	2.1µM	11µM
CCc1nnc(NC(=O)c2cccc(C(=O)Nc3nnc(CC)s3)n2)s1	n	n	n	13µM	19µM	n
O=C(Nc1cc2c(cc1Cl)OCCCO2)c1ccc(F)cc1	2.8µM	u	u	u	12µM	7.9µM
Cc1c(C)c2ccc(OCC(=O)N(C)C)c(C)c2oc1=O	n	u	n	u	n	u
Brc1ccc(-c2csc(/N=C/N3CCCC3)n2)cc1	u	u	n	u	15µM	n
C=CCOc1ccc(/C=N/NC(=O)CN2CCOCC2)cc1OCC	n	n	n	n	n	n
CN(C)C(=O)/C(=C\c1ccc(-c2cccc([N+](=O)[O-])c2)o1)NC(=O)c1ccccc1	n	n	n	20.6µM	n	n
O=C(CSc1ncnc2ccccc12)c1cccs1	0.447µM	u	1.78µM	u	1.51µM	x
COc1ccc(NC(=O)Cn2c(=O)n(-c3cccc(C)c3)c(=O)c3c2c2cc(C)ccc2n3C)cc1Cl	x	x	x	x	n	n
CCOC(=O)c1cc(-c2ccccc2)sc1NC(=O)CC	n	n	n	n	n	n
O=C(O)c1cc(N/N=C/C=C/c2ccccc2)ccc1Cl	0.35µM	9.2µM	0.4µM	u	7.6µM	10µM
COCCSc1nnc(NC(=O)C(C)(C)C)s1	u	n	u	u	15µM	x
CN(C)c1ccc(C=Nc2ccc(N(C)C)cc2)cc1	n	u	n	u	8.5µM	n
COc1ccc(-c2cc3c(=O)n(CC(=O)NCc4cccnc4)ncn3n2)cc1	3.55µM	u	1.58µM	u	2.13µM	x
Cc1ccccc1NC(=O)Cn1cc(S(=O)(=O)c2ccccc2)c(=O)c2ccccc21	x	x	x	x	n	n
C/C(Cc1ccccc1)=N\NC(=O)c1ccc(F)cc1	n	n	n	n	n	n[1.84 µM]
CCOC(=O)c1ccc(NCc2cccnc2)cc1	n	u	n	u	u	x
SMILES	Rab9 prom act	ELG1 genotoxic	NPC1 promoter act	ELG1 DNA repair	FLuc modulator	SMN2 splice up
COc1ccc2[nH]c3c4c(ccc3c2c1)C(=O)C=CC4=O	n	n	n	16.4µM	u	x
CC(OC(=O)c1ccc(NS(=O)(=O)c2ccc3[nH]c(=O)[nH]c3c2)cc1)C(=O)Nc1ccc(Cl)cc1 (configuration not stated)	n	n	n	u	n	n
O=C(O)[C@@H]1CCCN1S(=O)(=O)c1cccc2cccnc12	n	n	n	n	n	x
CN1CCN(c2ccc(Cl)cc2NC(=O)/C=C/c2ccc(F)cc2)CC1	n	n	n	n	n	n
O=C(CSc1nnc2[nH]c(=O)cc(-c3ccccc3)n12)Nc1ccc(F)cc1F	x	x	x	x	1.9µM	x
Cc1c(Nc2nc(-c3ccc(Cl)cc3)cs2)c(=O)n(-c2ccccc2)n1C	n	n	n	n	n	n
O=C(Nc1nnc(-c2ccc(F)cc2)s1)Nc1ccccc1F	n	n	n	n	n	x
CCOC(=O)c1sc(NC(=O)CSc2nccc(C)n2)c(C#N)c1C	n	n	n	n	n	n
